FAS TE block: inhibitors of human fatty acid synthase thioesterase domain | recombinant FAS-TE, OMFH fluorogenic substrate, fluorescence endpoint | inhibition, % at 15 µM | 0.67% of 360,000 active | AID 602261;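 active means compounds whose normalised, plate-corrected inhibition of enzyme fluorescence in the single-dose primary screen is 50% or more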
KLK7 zymogen act: activators of human kallikrein-7 zymogen. purified proKLK7, EDANS-DABCYL substrate fluorescence; 100% is mature enzyme control, 0% vehicle. AID 652039. P49862. 0.9% of 370,000 active. activation, % at 7 µM;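 active means activation above the mean of all tested compounds plus 3 SD, computed per campaign excluding outliers beyond control limits, cut at about 13% in these data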
GRIN3A LBD mod: modulates the human NR3A ligand-binding domain; NR3A LBD differential scanning fluorimetry, Tm shift; 0% = protein alone, 100% = glycine-bound protein; Tm shift relative to glycine control, % at 25 µM; 2.5% of 340,000 active; AID 1259313;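 active means melting temperature shift of at least 10% of the positive control shift, at one fixed dose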
ADAM17 inh: ADAM17 inhibition, QFRET primary screen; P78536; recombinant ADAM17, EDANS/DABCYL FRET peptide cleavage; inhibition, % at 6.95 µM; 0.83% of 370,000 active;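 active means inhibition above the mean of compounds lying between control limits plus 3 SD, set per campaign, cut at about 8.5% in these data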
Target sequence (P78536 215-824 limits assumed): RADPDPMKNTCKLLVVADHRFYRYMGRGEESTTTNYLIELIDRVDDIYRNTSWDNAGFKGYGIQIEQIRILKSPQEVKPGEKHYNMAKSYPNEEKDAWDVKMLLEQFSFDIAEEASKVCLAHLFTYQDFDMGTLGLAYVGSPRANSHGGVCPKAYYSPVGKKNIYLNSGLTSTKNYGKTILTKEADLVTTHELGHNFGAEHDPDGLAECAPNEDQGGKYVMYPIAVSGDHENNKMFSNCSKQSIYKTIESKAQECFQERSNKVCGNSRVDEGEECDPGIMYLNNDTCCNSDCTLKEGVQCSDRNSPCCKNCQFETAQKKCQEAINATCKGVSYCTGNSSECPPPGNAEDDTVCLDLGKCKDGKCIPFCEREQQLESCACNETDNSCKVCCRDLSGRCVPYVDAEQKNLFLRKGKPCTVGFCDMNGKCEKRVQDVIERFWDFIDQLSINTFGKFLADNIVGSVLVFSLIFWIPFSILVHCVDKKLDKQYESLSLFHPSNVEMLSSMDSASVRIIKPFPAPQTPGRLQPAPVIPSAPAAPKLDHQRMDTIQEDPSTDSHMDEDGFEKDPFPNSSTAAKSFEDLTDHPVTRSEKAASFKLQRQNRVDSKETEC
ADAM10 inh: inhibitors of human ADAM10. O14672. 0.62% of 370,000 active. recombinant ADAM10, EDANS/DABCYL FRET peptide cleavage, 3 h. inhibition, % at 7 µM. AID 720582;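 active means inhibition above a per-campaign cutoff equal to the mean of compounds falling between control-based bounds plus 3 SD, cut at about 20% in these data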
proKLK7 act conf: proKLK7 activation, confirmation. shares compounds with KLK7 zymogen act. purified proKLK7, EDANS-DABCYL substrate fluorescence; scaled: vehicle 0, mature enzyme 100. activation, % at 7 µM. 68% of 3,200 active. AID 686949;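 active means activation, as change over the incubation, above the mean of all tested compounds plus 3 SD, cut at about 13% in these data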
EDANS interfere: fluorescence interference counter-screen for KLK7 activators; activation, % at 7 µM; EDANS-DABCYL substrate fluorescence interference, no enzyme, 4 h; solvent 0%, active enzyme control 100%; 80% of 3,200 active; shares compounds with KLK7 zymogen act;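 active means activation above the all-compound mean plus 3 SD, ignoring values outside control-based bounds, cut at about 4.8% in these data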;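 further: value is the 4 h activation minus the activation read at time zero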
K7 EDANS ctr: optically interferes with EDANS-DABCYL fluorescence, kallikrein-7 activator counter-screen. shares compounds with KLK7 zymogen act. EDANS-DABCYL peptide fluorescence interference, no enzyme. EC50, µM. 20% of 250 active. AID 720493;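 active means compounds that raise the fluorescence signal in this interference counterscreen, with EC50 at or below 10 µM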;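 further: intact quenched peptide substrate alone read at 355 nm excitation and 520 nm emission; signal is fluorescence gain from T0 to T4 after four hours at room temperature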
Hits are given with their value. An excerpt weighted towards active compounds, which were near 4.6% of everything screened.

O=C(NCc1ccccc1)C1CCN(c2nc(-c3ccc(Br)cc3)cs2)CC1 was read as ADAM17 inh inactive and ADAM10 inh inactive.
`Nc1nc2nc(-c3cccs3)cc(C(F)(F)F)n2n1` gave FAS TE block inactive, KLK7 zymogen act 81.8, GRIN3A LBD mod inactive, ADAM17 inh inactive, ADAM10 inh inactive, proKLK7 act conf 74.7 and EDANS interfere 78.4.
`N#Cc1c(N)nc2c3c(sc(=N)c2c1N)NC(=O)CC3c1ccccc1` (stereo unspecified) gave FAS TE block inactive, KLK7 zymogen act inactive, GRIN3A LBD mod inactive, ADAM17 inh inactive and ADAM10 inh inactive.
Screening Cc1ccccc1CNC(=O)c1ccc(Cl)c([N+](=O)[O-])c1 returned FAS TE block inactive, KLK7 zymogen act inactive, GRIN3A LBD mod inactive, ADAM17 inh inactive and ADAM10 inh inactive.
For COc1ccc2c(c1)OC[C@H]1[C@H]2N2C(=O)CN(C)C(=O)[C@@]2(C)[C@H]1c1ccccc1 the results were FAS TE block inactive, KLK7 zymogen act inactive, GRIN3A LBD mod inactive, ADAM17 inh inactive and ADAM10 inh inactive.
Cc1ccc2c(c1)C(=O)N1[C@H]3c4cc(Br)ccc4OC[C@@H]3[C@H](c3ccccc3)[C@]1(C)C(=O)N2 was read as FAS TE block inactive, KLK7 zymogen act inactive, GRIN3A LBD mod inactive, ADAM17 inh inactive and ADAM10 inh inactive.
For COCCN1C(=O)C2=C(C1=O)C1N(C)c3ccccc3[C@@]13C[C@@H](CO)N(S(=O)(=O)c1ccc(OC)cc1)C3=N2 (stereo partly specified) the results were KLK7 zymogen act inactive, ADAM17 inh inactive and ADAM10 inh inactive.
CCOC(=O)c1cc2c(=O)n3ccccc3nc2n(CCCOC)c1=NC(C)=O was read as FAS TE block inactive, KLK7 zymogen act 62, GRIN3A LBD mod inactive, ADAM17 inh inactive, ADAM10 inh inactive, proKLK7 act conf inactive and EDANS interfere 7.2.
NC(=O)NN=C1CCN2CCCc3cccc1c32 was read as FAS TE block inactive, KLK7 zymogen act 30, ADAM17 inh inactive, ADAM10 inh inactive, proKLK7 act conf 51 and EDANS interfere 55.
`Nc1nc2ccccc2cc1S(=O)(=O)c1ccccc1` gave FAS TE block inactive, KLK7 zymogen act 13, GRIN3A LBD mod inactive, ADAM17 inh inactive, ADAM10 inh inactive, proKLK7 act conf inactive and EDANS interfere 10.
`Fc1ccc(COc2ccccc2CNCc2ccncc2)cc1` gave FAS TE block inactive, KLK7 zymogen act inactive, GRIN3A LBD mod inactive, ADAM17 inh inactive and ADAM10 inh inactive.
For Cc1ccc2nc3c(cc(C(=O)NCC4CCCO4)c(=N)n3CCCOC(C)C)c(=O)n2c1 (stereo unspecified) the results were FAS TE block inactive, KLK7 zymogen act 106, GRIN3A LBD mod inactive, ADAM17 inh inactive, ADAM10 inh inactive, proKLK7 act conf 45 and EDANS interfere 44.
For COc1ccccc1Oc1cn[nH]c1-c1ccc(O)cc1O the results were FAS TE block inactive, KLK7 zymogen act inactive, GRIN3A LBD mod inactive, ADAM17 inh inactive and ADAM10 inh inactive.
For CCC(=O)N1CCc2cc(-c3csc(NC(=O)c4ccco4)n3)ccc21 the results were FAS TE block inactive, KLK7 zymogen act 98, GRIN3A LBD mod inactive, ADAM17 inh inactive, ADAM10 inh inactive, proKLK7 act conf 22, EDANS interfere 16 and K7 EDANS ctr inactive.
`O=C(Oc1ccc2c3c(c(=O)oc2c1)CCCC3)c1ccco1` gave FAS TE block inactive, KLK7 zymogen act 294.7, GRIN3A LBD mod inactive, ADAM17 inh inactive, ADAM10 inh inactive, proKLK7 act conf 639.2 and EDANS interfere 631.2.
`Cc1ccc(Cl)cc1NC(=O)C1CCCCC1C(=O)O` (stereo unspecified) gave FAS TE block inactive, KLK7 zymogen act 14.7, GRIN3A LBD mod inactive, ADAM17 inh inactive, ADAM10 inh inactive, proKLK7 act conf inactive and EDANS interfere inactive.
Screening CN1CCCC1CCNc1ccc2oc3ccccc3c(=O)c2c1 (stereo unspecified) returned KLK7 zymogen act inactive, GRIN3A LBD mod inactive, ADAM17 inh inactive and ADAM10 inh inactive.
For C=CCn1c(=NC(=O)c2ccc(S(=O)(=O)N3CCc4ccccc4C3)cc2)sc2cc(S(N)(=O)=O)ccc21 the results were FAS TE block inactive, KLK7 zymogen act 66, GRIN3A LBD mod 19, ADAM17 inh inactive, ADAM10 inh inactive, proKLK7 act conf 70, EDANS interfere inactive and K7 EDANS ctr inactive.
`COc1ccc(C2C(C(=O)N3CCN(C=O)CC3)CC(=O)N2c2ccc(OC)cc2)cc1` (stereo unspecified) gave KLK7 zymogen act inactive, ADAM17 inh inactive and ADAM10 inh inactive.
Screening O=C1C=C(N2CCOCC2)c2cccc3cccc1c23 returned FAS TE block inactive, KLK7 zymogen act 27, ADAM17 inh inactive, ADAM10 inh inactive, proKLK7 act conf inactive and EDANS interfere inactive.
`CCc1cc(=O)oc2c3c(cc(OCC(=O)NCc4cccnc4)c12)OC(C)(C)CC3` gave FAS TE block inactive, KLK7 zymogen act 17.9, GRIN3A LBD mod inactive, ADAM17 inh inactive, ADAM10 inh inactive, proKLK7 act conf inactive and EDANS interfere inactive.
For CCOC(=O)CC[C@H]1CC[C@]2(CCCN(C(=O)c3ccno3)C2)O1 the results were KLK7 zymogen act inactive, ADAM17 inh inactive and ADAM10 inh inactive.
`COc1ccc(Br)c(C(=O)OCC(=O)Nc2cc(C)on2)c1` gave FAS TE block inactive, KLK7 zymogen act inactive, ADAM17 inh inactive and ADAM10 inh inactive.
`COc1cc(NC(=O)C2CCCN(S(=O)(=O)c3ccccc3)C2)cc(OC)c1` (stereo unspecified) gave KLK7 zymogen act inactive, ADAM17 inh inactive and ADAM10 inh inactive.
Screening Cc1cc(NCCCCO)n2c(nc3ccccc32)c1C#N returned FAS TE block inactive, KLK7 zymogen act 43, GRIN3A LBD mod inactive, ADAM17 inh inactive, ADAM10 inh inactive, proKLK7 act conf 47, EDANS interfere 37 and K7 EDANS ctr inactive.
CCOC(=O)/C(=N\O)C1=NC(C)(C)Cc2ccccc21 was read as FAS TE block inactive, KLK7 zymogen act inactive, GRIN3A LBD mod inactive, ADAM17 inh inactive and ADAM10 inh inactive.
For Cc1cc(-n2c(C)cc(C(=O)COc3ccc4ccc(=O)oc4c3)c2C)no1 the results were FAS TE block inactive, KLK7 zymogen act 59, GRIN3A LBD mod inactive, ADAM17 inh inactive, ADAM10 inh inactive, proKLK7 act conf 44 and EDANS interfere 54.
For COc1cccc(N2CCN(CC(=O)NCc3ccccc3C)CC2)c1 the results were KLK7 zymogen act inactive, ADAM17 inh inactive and ADAM10 inh inactive.
